# Experimental data reported in the supplement of paper PMC11417369.
# Over roughly 25,000 sequences, “ln(normalized median fluorescence intensity)” has its median near 6.7; the highest 2% begin near 10. The full list was thinned out, with the highest values kept by preference.
# System: PfHDP1 homeodomain (GST-tagged)
# Assay: gcPBM binding intensity (ln(normalized median fluorescence intensity)); higher = stronger DNA binding
# Outline: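 Probes on an Agilent 4 × 180k array were primer-extended, double-stranded and 36 bp long, taken from intergenic genomic regions, with negative controls added. GST-tagged P. falciparum DNA-binding domains from E. coli, about 25 μg on average, were applied to the array for 1 h in 1× PBS containing 1% milk, 0.2 mg/ml BSA, 0.5% salmon testes DNA and 0.03% Triton X-100. Binding intensity, obtained after Alexa488 anti-GST antibody detection and a 488 nm scan, is the highest Masliner-normalised natural-log median intensity across replicate spots of either probe orientation.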
row,Sequence,gcPBM binding intensity (ln)
1,AAGTTTTCTTAAAATTGTACTTTTCAAAAATAATCT [XGTACX_site277],5.83
2,ATAAATTTATATACTTGTACATATATATATTACATA [XGTACX_site6697],6.7
3,TATTTTATATTTTATGCACACTTATAAGAAATATGT [CACACA_site5647],9.42
4,ACATAAAATAAATATACACACATATGTATATATTAT [CACACA_site3041],6.59
5,TATCTGTATTTATTCACACATATAAAATATAATTAA [CACACA_site5560],6.36
6,GTCAAATTTTTGTGCACACATATATAGTTATTATTA [CACACA_site2241],11.7
7,AATTTTATTACTTTTACACACCTATATATCATTCAT [CACACA_site7525],6.91
8,AAAGAATACAAAATTGCACACATATTGTGAAAATGT [CACACA_site9327],9.59
9,CTTATGTGCATACCTACACACTTACCTATATTTATA [CACACA_site7411],9.67
10,AATTCGTACCTCATTTGTACATATATATATATATAT [XGTACX_site5513],9.34
11,TATAATAATACTTATTGTACTATTAGTTTAATTCAT [XGTACX_site6638],6.15
12,TTATAAAAGAAAAAAAAAAAAAAAAAAAAAAAAAAA [CACACA_negctrl_site1006],6.11
13,TATAATTTAAAATACACACACATATATATAATATAT [CACACA_site2000],6.76
14,TAATTATGCGGACACACACACACACCCAACTAAAAA [CACACA_site5427],6.81
15,CCTATAAAACCATATACACACATATAAATAAAAAAA [CACACA_site7809],6.58
16,GCACTAAAAAAATAAACACACAGATTTATATAATAT [CACACA_site1381],6.5
17,ATATATATATATAATGCACACATTATAAATTATGTA [CACACA_site5802],10.6
18,ATAGGCACTTTTTGCACACGTATGAATAACAAAATA [CACACA_site5069],10.4
19,TTTGAATATTCATATGCACACAAATTAATATACATA [CACACA_site8040],9.99

row,Sequence,gcPBM binding intensity (ln)
1,TGTTTTTAAAAATATACACACACAGATATTATATAT [CACACA_site8162],6.73
2,AAATACTGTACAAAGGTGCATAAAAAGTGGGGCATA,9.07
3,AATCTAATATAATGCACACATAAAAAAAAATCAAAC [CACACA_site3633],10.7
4,ATTTTTCTAAAATACTGTACAAAGGTGCATAAAAAG [XGTACX_site4425],11.1
5,CATTTTTTTTTATAAATACACACGTACGGGTGCATA [CACACA_site1569],7.38
6,TATATATATGAGTATACACACCTGATAAAGGTATAT [CACACA_site5462],6.87
7,ACACAAAACAAAAAGGTGCTGTATAAATGGGTGTAT [GTGCAC_site9905],7
8,AAAATTTAATATAATGCACACATAAAACAAAAACAA [CACACA_site8071],9.14
9,TATATTTATATATTAGTGCACTTTTTGTTAATTTTT,10.3
10,ACAAGTATTCCTTTTGCACACCTTTCTGCACCTTAT [CACACA_site3873],11.1
11,CCCTCCCCATGTTTAGTGCAAAAATATTTGAAATTG [GTGCAC_site9873],10
12,TCTATTATCCTTTGCACACAAAATAAATGAAAAAAT [CACACA_site3029],9.75
13,TAATATTACATTTATTGTACTTTGTTTTTATTTTAT [XGTACX_site1605],6.27
14,GACAATTATATGTAGGTGCATATACAAATTTTTTAA,9.14
15,TTCTTACACGTTTGCACACTAAAATATATATATATA [CACACA_site434],10.7
16,TCTTTCTAAAGATGTAGTACAAAATAAATATAATAT [XGTACX_site6564],6.87
17,TATATTTTATATATGGTGCAACTTTTATTTAAATAA,10.7
18,TTACAAGTAAAAGGTACACACATTATAAATACAAAT [CACACA_site4752],6.93
19,TAAATTATAATATGCACACAAAATGTTATATTAAAA [CACACA_site376],9.55

row,Sequence,gcPBM binding intensity (ln)
1,ATATATAATAAATACACACACATGTATTTATAAATA [CACACA_site5135],6.8
2,TACTTTCAAAAGATCACACATATATATATATATATA [CACACA_site5630],9.53
3,AAAATATTCACGTGTACATATATATATATATATTAT [TGCATGCA_negctrl_site192],6.96
4,TTATATTTATAAAATTGTATACCCCTTCTAACTTTC [CACACA_negctrl_site250],6.7
5,ATATATTTTTAGCACAGTACAATATAATTAAATATA [XGTACX_site6779],7.02
6,TTCCTTTAACCCTGCACACATACATACATTTATATG [CACACA_site3953],8.51
7,TATATCTCATAGTATACACACACACCCACCCACATA [CACACA_site8513],7.7
8,ATGTGCAAATATTAAAGTACTAAATTTTATTATTTT [XGTACX_site7306],11.3
9,TTATTTGAACAATATGCACACATTTTATTTATTTTA [CACACA_site3420],10.1
10,TATGAAAAAATATATACACACATAATAAAGGTATAT [CACACA_site3737],6.42
11,ACATATTATTCAAGTGCACACTTTATATTTATGATT [CACACA_site3295],8.81
12,TTATAATTTAATAAATGTACATAAATAATATACATA [XGTACX_site7271],6.14
13,ATGTATGTGTATATATGTACATAATATATATCTTTT [XGTACX_site8666],6.6
14,TGGCACTAAAAAAATAAACACACAGATTTATATAAT [CACACA_site8386],6.51
15,CGTAATAAAAACAAATGTACATGACCTGGACAGGTT [XGTACX_site6560],6.4
16,TCTTTTTTAATATAATATATTTTTATTAAGTAAATC [TGCATGCA_negctrl_site408],6.2
17,TTATGTCATAAATGCACACATATATATATACATATA [CACACA_site1588],10.5
18,CAGAATAATTTTATCGGTACACACTGTATGCATAAT [XGTACX_site736],6.88
19,TTATATGCATAAAAAGGTACACATATATAAATAAAT [XGTACX_site6894],6.68
